{"source": "PubChem BioAssay AID463173", "about": "(ICCB-Longwood Screening Facility, Harvard Medical School, 2010)", "note": "Screen size: about 52,000 compounds; about 4,300 (8.3%) were called active. For the sample, actives were picked, then their nearest neighbours and some compounds at random. Unmarked numbers belong to inactive results. Rule as the data show it: active = survival mostly below about 52% (no sharp cut-off); inactive = mostly above about 56%."}
{"test_system": "DeltatarO mutant", "test": "S. aureus survival, RN4220 and DeltatarO strains – OD600, teichoic acid synthesis inhibitors, primary screen (AID 463173)", "conditions": "S. aureus RN4220 wild type/DeltatarO growth, OD600, 18 h, active compounds read low, screened at 18.75 µg/mL (by protocol)"}
{"smiles": "Cc1ccc(NC(=O)NCCOCCn2c(=O)oc3ccccc32)cc1C", "survival": "86%"}
{"smiles": "c1ccc(CSc2nc3ncccc3[nH]2)cc1", "survival": "93%"}
{"smiles": "O=C(NCCCN1CCN(c2cccc(Cl)c2)CC1)c1cnn(-c2ccc(F)cc2)c1-n1cccc1", "survival": "32% (active)"}
{"smiles": "O=C1CC(Sc2ncccc2C(=O)O)C(=O)N1", "note": "(stereo not given)", "survival": "95%"}
{"smiles": "CCOc1ccc(-c2cc(C(=O)NCCc3ccc(C)cc3)c3ccccc3n2)cc1", "survival": "52% (active)"}
{"smiles": "Nc1ncnc2nc(SCCO)[nH]c12", "survival": "63% (active)"}
{"smiles": "Cc1cccc(NC(=O)c2ccc(-c3ccccc3)s2)c1", "survival": "82%"}
{"smiles": "CCOC(=O)c1c(NC(=O)CC)sc(C(=O)OC)c1C", "survival": "75%"}
{"smiles": "Cc1ccc(Cn2c(CNC(=O)c3ccccc3Br)nc3cccnc32)cc1", "survival": "120%"}
{"smiles": "COc1ccc(-n2c(SCCC(C)C)nc3sc4c(c3c2=O)CC(C(C)C)OC4)cc1", "note": "(stereo not given)", "survival": "30% (active)"}
{"smiles": "CC(C)CNC(=O)N1[C@H](c2cccs2)[C@@H](C)C(=O)[C@@H](C)[C@@H]1c1cccs1", "survival": "54%"}
{"smiles": "CCCc1ccc(S(=O)(=O)N2CCC(c3nnc(-c4cccc(C)c4)o3)CC2)cc1", "survival": "75%"}
{"smiles": "COc1ccccc1NC(=O)c1ccc(CN2C(=O)C(C)=C(c3ccc(C)c(C)c3)S2(=O)=O)cc1", "survival": "83%"}
{"smiles": "CC(=O)c1cccc(NC(=O)CCCSc2nc(-c3ccco3)cc(C(F)(F)F)n2)c1", "survival": "31% (active)"}
{"smiles": "Cc1nc2nc(SCC(=O)NC(C)c3ccccc3)nn2c(C)c1Cc1c(F)cccc1Cl", "note": "(stereo not given)", "survival": "68%"}
{"smiles": "O=C1CCCc2cc(S(=O)(=O)NCC3CCC(C(=O)NCc4ccccc4Cl)CC3)ccc2N1", "note": "(stereo not given)", "survival": "71%"}
{"smiles": "Cc1ccccc1NC(=O)Cn1c(=O)n(CCC(=O)NCc2ccc3c(c2)OCO3)c(=O)c2sccc21", "survival": "150%"}
{"smiles": "Cc1ccc(Cn2c(C(=O)O)c(CNCc3ccccc3Cl)c3ccc(C)cc32)cc1", "survival": "58%"}
{"smiles": "CCN(C(=O)Cn1c(=O)n(CCCS(=O)(=O)C2CCCCC2)c(=O)c2ccccc21)c1cccc(C)c1", "survival": "87%"}
{"smiles": "Cc1cc2nc(-c3ccc(Br)cc3)cc(C(F)(F)F)n2n1", "survival": "37% (active)"}
{"smiles": "Cc1ccc(C)c(N2CCN(C(=O)c3ccc4[nH]c(C)c(C)c4c3)CC2)c1", "survival": "80%"}
{"smiles": "Cc1ccc(-n2ncc(C(=O)NCc3ccc4c(c3)OCO4)c2C2CCN(C(=O)OC(C)(C)C)CC2)c(C)c1", "survival": "92%"}
{"smiles": "O=S(=O)(Nc1cccc(-c2ccc(N3CCOCC3)nn2)c1)c1ccc(F)cc1F", "survival": "62%"}
{"smiles": "CCOC(=O)c1c(C)[nH]c(C)c1S(=O)(=O)NCC(=O)Nc1ccc(C)cc1C", "survival": "72%"}
{"smiles": "O=c1c(S(=O)(=O)c2ccccc2)cn(Cc2ccccc2)c2cc(N3CCOCC3)c(F)cc12", "survival": "85%"}
{"smiles": "Cc1ccc(CN2C(=O)SC(Nc3ccccc3)C2=O)cc1", "note": "(stereo not given)", "survival": "40% (active)"}
{"smiles": "CCCC1CC(C)(/C(C)=N\\NC(N)=S)OC1=O", "note": "(stereo not given)", "survival": "98%"}
{"smiles": "CC(=O)c1ccc(NC(=O)C2=CC(c3ccc4c(c3)OCO4)=NS(=O)(=O)N2C)cc1", "survival": "103%"}
{"smiles": "COC(=O)CC(=O)CSc1nc(C)cc(C)c1C#N", "survival": "80%"}
{"smiles": "CCOC(=O)c1cccc(NC(=O)c2ccc3c(c2)nnn3CC)c1", "survival": "66%"}
{"smiles": "O=C(NCC(c1cccnc1)N1CCc2ccccc21)c1ccc(Cl)cc1", "note": "(stereo not given)", "survival": "52%"}
{"smiles": "CC(C)(C)C1CCc2nc(NC(=O)COc3ccccc3[N+](=O)[O-])sc2C1", "note": "(stereo not given)", "survival": "106%"}
{"smiles": "CC1=C(c2ccc(C(C)C)cc2)S(=O)(=O)N=C1N1CCC(C(=O)NCc2ccco2)CC1", "survival": "79%"}
{"smiles": "O=C(CNC(=O)c1ccc(Cl)cc1)OCc1cc(=O)n2nc(C3CCCCC3)sc2n1", "survival": "90%"}
{"smiles": "Cc1ccc(Nc2nc3ccccc3c3nncn23)cc1C", "survival": "-4% (active)"}
{"smiles": "Cc1ccc(NC(=O)CCS(=O)(=O)c2cc(Br)cc3c2N(C(=O)C2CC2)CC3)cc1", "survival": "90%"}
{"smiles": "CCS(=O)(=O)c1ncc(Cl)c(C(=O)N2CCN(c3ccc(OC)cc3)CC2)n1", "survival": "68%"}
{"smiles": "Cc1cccc(N2CCN(S(=O)(=O)c3ccc4oc(=O)c5ncn(C)c5c4c3)CC2)c1C", "survival": "77%"}
{"smiles": "CCOc1ccccc1NC(=O)CSc1nc2c(oc3ccccc32)c(=O)n1-c1ccc(C)c(C)c1", "survival": "88%"}
{"smiles": "COc1cccc(NC(=O)N(Cc2c[nH]c3ccccc23)C2CCCCCC2)c1", "survival": "46%"}
{"smiles": "O=C(Nc1cccc(Cl)c1)C(Cc1ccccc1)n1cccc1", "note": "(stereo not given)", "survival": "11% (active)"}
{"smiles": "Cc1ccc(NS(=O)(=O)c2ccc3c(c2)n(C)c(=O)n3C)cc1C", "survival": "67%"}
{"smiles": "CNC(=O)c1c(NC(=O)/C=C/c2ccccc2)sc2c1CCC2", "survival": "87%"}
{"smiles": "CC1=C(C(=O)OCC2CCCO2)C(c2ccccc2)NC(=O)N1", "note": "(stereo not given)", "survival": "102%"}
{"smiles": "COC(=O)c1c(NC(=O)COc2c(C)cccc2C)sc2c1CCCC2", "survival": "2% (active)"}
{"smiles": "CCOC(=O)/C(C#N)=C\\C1=C(N2CCCC2)CC(C)(C)OC1", "survival": "91%"}
{"smiles": "CCCCOc1ccccc1C(=O)N(Cc1cccc(F)c1)C1CCS(=O)(=O)C1", "note": "(stereo not given)", "survival": "75%"}
{"smiles": "O=C(Nc1nc2ccc(F)cc2s1)c1nc(S(=O)(=O)Cc2ccccc2)ncc1Cl", "survival": "17% (active)"}
{"smiles": "O=C(CSc1nc(-c2cccs2)cc(C(F)(F)F)n1)Nc1ccccc1Cl", "survival": "121%"}
{"smiles": "COc1ccccc1N1CCN(C(=O)c2cnn(-c3ccc(F)cc3F)c2C2CCNCC2)CC1", "survival": "32% (active)"}
{"smiles": "CCOC(=O)c1cnc2cc(C(F)(F)F)ccc2c1Nc1cc(C)ccc1OC", "survival": "71%"}
{"smiles": "CC(C)CCn1c(=O)c2sccc2n2c(CCCC(=O)NCc3ccc(F)cc3)nnc12", "survival": "88%"}
{"smiles": "CCN(C(=O)CSc1nc2ccccc2nc1Cc1cccc(OC)c1)c1cccc(C)c1", "survival": "0% (active)"}
{"smiles": "O=C(CN1C(=O)COc2ccc(S(=O)(=O)N3CCCCCC3)cc21)NCc1ccc(Cl)cc1", "survival": "113%"}
{"smiles": "Cc1noc2ncnc(N3CCCC(C(=O)Nc4cccc(C(F)(F)F)c4)C3)c12", "note": "(stereo not given)", "survival": "93%"}
{"smiles": "O=C(CSc1nc2nccnc2c(=O)n1CCc1c[nH]c2ccccc12)Nc1ccccc1", "survival": "73%"}
{"smiles": "CN(Cc1ccccc1)c1ccc(-c2nc(-c3ccco3)no2)cc1[N+](=O)[O-]", "survival": "52%"}
{"smiles": "Cc1ccc(CNc2cc(C)nc3nc(-c4cccc(C)c4)nn23)cc1", "survival": "124%"}
{"smiles": "CCCc1ccc(OCc2ccc(C(=O)Nc3ccccc3C(=O)OC)o2)cc1", "survival": "-2% (active)"}
{"smiles": "O=C(CNC(=O)c1ccccc1Cl)OCc1cc(=O)n2nc(C3CC3)sc2n1", "survival": "78%"}
{"smiles": "COc1ccc(NC(=O)CCCn2c(=O)c3cccn3c3ccccc32)c(OC)c1", "survival": "57% (active)"}
{"smiles": "Cc1ccc(-c2c(C(=O)NCc3ccc(F)cc3)oc(=O)c3ccccc23)cc1", "survival": "57%"}
{"smiles": "COc1ccccc1Nc1nc(Nc2cccc(C(F)(F)F)c2)nc(N2CCOCC2)n1", "survival": "73%"}
{"smiles": "CC(C)c1ccc(-c2noc(C3CCCN(C(=O)Cc4cccs4)C3)n2)cc1", "note": "(stereo not given)", "survival": "40% (active)"}
{"smiles": "CCNC(=S)N1CCC(C(=O)c2ccc(Cl)cc2)CC1", "survival": "84%"}
{"smiles": "Cc1ccc2nc(-c3cc(NC(=O)/C=C/c4ccccc4)ccc3Cl)oc2c1", "survival": "68%"}
{"smiles": "COCCNC(=O)C(=O)NCC(c1cccnc1)N1CCN(c2ccccc2F)CC1", "note": "(stereo not given)", "survival": "70%"}
{"smiles": "CCOC(=O)c1ccc(CN(Cc2ccc(F)cc2)S(=O)(=O)c2ccc(F)cc2)cc1", "survival": "87%"}
{"smiles": "COc1ccc(-c2cc(C(F)(F)F)nc(SCC(=O)N3CCCCC3C)n2)cc1OC", "note": "(stereo not given)", "survival": "52%"}
{"smiles": "COc1ccc(S(=O)(=O)c2cnc3cc(OC)c(OC)cc3c2N2CCCC(C)C2)cc1", "note": "(stereo not given)", "survival": "116%"}
{"smiles": "CC(C)c1ccc2occ(CC(=O)Nc3ccccc3Cl)c2c1", "survival": "85%"}
{"smiles": "O=C(Nc1ccc(C(=O)OCc2cc(=O)n3c4c(sc3n2)CCCC4)cc1)c1ccc(Cl)cc1", "survival": "92%"}
{"smiles": "O=C(Cn1c2[n+](c3ccccc31)CC(O)CS2)N1CCCCC1", "note": "(stereo not given)", "survival": "72%"}
{"smiles": "CCc1ccc(CNC(=O)COc2cc(=O)n(CC)c3ccccc23)cc1", "survival": "55%"}
{"smiles": "CCCCOc1cccc(C(=O)N(Cc2ccc(N(C)C)cc2)C2CCS(=O)(=O)C2)c1", "note": "(stereo not given)", "survival": "56%"}
{"smiles": "Cc1ccc(NC(=O)C2CCCN(c3ncnc4c3nc3n4CCCCC3)C2)c(Br)c1", "note": "(stereo not given)", "survival": "87%"}
{"smiles": "CCCOc1ccc(C(=O)N(Cc2cccs2)c2ccc(C)cc2)cc1", "survival": "70%"}
{"smiles": "Cc1ccc(OCCCC(=O)Nc2sc3c(c2C(N)=O)CCC(C)C3)cc1", "note": "(stereo not given)", "survival": "159%"}
{"smiles": "O=C(Nc1ccc2nc(SCC(=O)N3CCCC3)sc2c1)c1cccc(Br)c1", "survival": "57%"}
{"smiles": "O=C(CCC1N=C2c3ccccc3N=C(SCc3ccc(F)cc3)N2C1=O)N1CCN(c2ccccc2)CC1", "note": "(stereo not given)", "survival": "57%"}
{"smiles": "CN(C)c1ccc(/C=N/NC(=O)c2ccccc2)cc1", "survival": "95%"}
{"smiles": "CC(C)(C)n1nnnc1CN1CCC(NC(=O)Nc2ccc(F)cc2)CC1", "survival": "102%"}
{"smiles": "Cc1ccc(O)c(C(CC(=O)NCC2(c3ccccc3)CCCC2)c2ccccc2)c1", "note": "(stereo not given)", "survival": "82%"}
{"smiles": "Cc1ccc(CNC(=O)C2CCCN(c3nc4c(C)cc(C)cc4s3)C2)cc1", "note": "(stereo not given)", "survival": "94%"}
{"smiles": "CCc1ccc(C2=C(C)C(N3CCC(C(=O)NCc4ccccc4)CC3)=NS2(=O)=O)cc1", "survival": "89%"}
{"smiles": "COc1ccc(CCNC(=O)C(C)n2nc(C)c3sc4ccccc4c3c2=O)cc1OC", "note": "(stereo not given)", "survival": "110%"}
{"smiles": "CSc1nnc2n(-c3cccc(C)c3)c(=O)c3c4c(sc3n12)CCCC4", "survival": "66%"}
{"smiles": "CCn1ccc2cc(S(=O)(=O)N3CCCN(C(=O)Nc4ccc(C)cc4)CC3)ccc21", "survival": "73%"}
{"smiles": "COC(=O)c1cc(NC(=O)CCc2c(C)nc3cc(-c4ccccc4)nn3c2C)cc(C(=O)OC)c1", "survival": "118%"}
{"smiles": "COc1cc(-c2nc3sccn3c2Nc2c(C)cccc2C)ccc1O", "survival": "125%"}
